Target: AMP-activated protein kinase, AMPK (Homo sapiens) (UniProt P54646+O43741+P54619+Q9UGJ0+Q9Y478+Q13131+Q9UGI9)
Assay: AMP-dependent Kinase enzyme assay. An in vitro enzyme assay that detects ADP turnover that is directly proportional to AMPK activity. This uses naive AMPK that is activated during the assay with MK-8722
Type: functional
Set-up: scale not given: direction of the effect not stated beside the values
Conditions: 30 µM

In order of rising Percent Effect:
1. CSc1ncccc1C(=O)Nc1ccc(Cn2ccccc2=O)cc1  -11.3%
2. Cc1csc(CCNC(=O)N2CCC(C(N)=O)CC2)n1  -10.8%
3. CC(NC(=O)NCc1cccnc1N(C)C)c1ccc(F)cc1 (stereo not given)  -7.51%
4. O=C(CC1CCc2ccccc21)NC1(C(=O)O)CCCC1 (stereo not given)  -6.64%
5. Cc1ccc(-c2cc(CN(CC(N)=O)CC(C)C)on2)cc1  -6.41%
6. COc1ccc(S(=O)(=O)Nc2cccnc2-n2cncn2)c(C)c1  -5.19%
7. CC(C)N(C(=O)Cn1cc(Cl)cn1)c1ccccc1  -3.03%
8. C[C@@H]1CN(c2ccc(C#N)cn2)CC[C@@]1(O)C1CCOCC1  -1.81%
9. O=C(CCC1CCCO1)NCCN1CCCCC1 (stereo not given)  -1.67%
10. CC(NCc1cnc(N2CCN(C)CC2)nc1)c1ccc(F)cc1 (stereo not given)  -1.25%
11. CCc1csc(NC(=O)Nc2c(C)n[nH]c2C)n1  -1.09%
12. CN1N=C(C(=O)NCCc2ccc(OC3CCCC3)cc2)CCC1=O  -0.783%
13. Cc1ccc(N2CCCN(C(=O)CCCn3ccnc3C)CC2)nn1  -0.453%
14. CC(=O)NCc1ccc(C(=O)N2CCCc3c(F)ccc(C)c32)cc1  -0.0493%
15. CC(C)(O)CCc1cccc(C(=O)NCc2nccs2)c1  0.5%
16. CN(C)C(C(=O)N1CCC(c2ncc[nH]2)CC1)c1ccc2c(c1)OCO2 (stereo not given)  1.17%
17. Cc1cc(CN(C)C(=O)c2cc(COc3ccccc3)[nH]n2)n[nH]1  1.22%
18. CC(C)[C@H]1CN(Cc2nccn2C)C[C@@H]1NC(=O)CCS(C)(=O)=O  1.59%
19. CSc1nccc(N2CCC(NCc3ccc4nsnc4c3)CC2)n1  2.27%
20. Cc1ccccc1SCC(=O)Nn1cnnc1  3.33%
21. O=C(c1ccc2[nH]cnc2c1)N1CCC(Oc2ccccn2)CC1  3.35%
22. CCCc1nnc(N2CCC(N3CCCC(O)C3)CC2)o1 (stereo not given)  4.12%
23. Cc1cccc(-c2noc(Cn3nc(C(N)=O)ccc3=O)n2)c1  5.3%
24. O=C1NC(C(=O)NCc2cccnc2Oc2ccc(F)cc2F)CO1 (stereo not given)  5.7%
25. O=C1CC2(CCCC2)CC(=O)N1CCn1cnnc1  5.88%
26. COCCNc1ccc(CC2CCCN(c3ncccn3)C2)nn1 (stereo not given)  6.13%
27. CC(=O)NCCCNC(=O)N1CCN(c2cc(F)ccc2F)CC1  6.39%
28. CCCn1nnnc1COC(=O)C1Cc2cc(Cl)ccc2O1 (stereo not given)  6.63%
29. Cc1noc(C)c1-c1n[nH]c2c1CN(S(=O)(=O)c1ccsc1)CC2  7.37%
30. COCCCC1CCCCN1Cc1cn2cc(C)ccc2n1 (stereo not given)  7.53%
31. O=C(Cc1c(F)cccc1Cl)NC1CCCCNC1=O (stereo not given)  7.73%
32. CCc1cnc(CNC(=O)NCCCO)s1  9.14%
33. CC(C)N(Cc1ccccn1)C(=O)CN(C)C(=O)c1cccs1  10.8%
34. CC(NCC(=O)N1CCc2sccc2C1)c1ccccc1F (stereo not given)  10.8%
35. COCCCNc1ncnc2c1CCN(C(=O)CC1C=CCC1)CC2 (stereo not given)  11.8%
36. O=C(Nc1ccc(-c2csnn2)cc1)NC(CCO)C1CC1 (stereo not given)  12.3%
37. Cc1nn(C)c(C)c1-c1ccc(=O)n(C(C)C(=O)NC2CCCCC2)n1 (stereo not given)  12.6%
38. CN(C)c1ccc(C(=O)Nc2ccn(CCc3ccncc3)n2)cn1  14.4%
39. O=C(c1cnco1)N1CCC(Cc2cnc3ccccc3c2)CC1  18.4%
40. CCC(=O)N1CCOC(c2cc(Nc3nncs3)cc(C)n2)C1 (stereo not given)  23%

From ChEMBL document CHEMBL3988442, “University of Dundee, Small-Polar-MMV Screening Library” (2021)
